In PubChem BioAssay (NCATS):
Results filed as inconclusive are left out. A number with no mark means an inactive call. Calls come from the whole dose curve; as a rule, active = well fitted curve in the direction sought with a large enough effect; inconclusive = small, poorly fitted or top-dose-only effect, or another doubt; inactive = no such curve, though single readings can be large; an effect the other way counts as inactive or inconclusive.

These compounds were tested against Aldehyde dehydrogenase, mitochondrial (Homo sapiens) (UniProt P05091) (assay: qHTS for Inhibitors of the Aldehyde Dehydrogenase Family (ALDH2) Primary screen (AID 2061308;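 note: plate controls were vehicle for no effect and reference inhibitor for full effect; nearly all actives have a fitted effect of over 55% in size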)). Details: ALDH2 enzyme inhibition qHTS, 1536-well; series mostly up to 56 µM; activity change, negative = inhibition: at the top concentration.

Compound | activity change, negative = inhibition
C[C@H]1O[C@@H](O[C@H]2C[C@@H](O)[C@]3(CO)C4C(CC[C@]3(O)C2)[C@@]2(O)CC[C@H](C3=CC(=O)OC3)[C@@]2(C)C[C@H]4O)[C@@H](O)[C@@H](O)[C@H]1O (some centres not stated) | -1.13% [at 16.9 µM]
CCCCCn1cc(C(=O)c2cccc3ccccc23)c2ccccc21 | -3.38%
CC[C@@]1(O)C(=O)OCc2c1cc1n(c2=O)Cc2cc3c(OC)cccc3nc2-1 | -3.68%
C[n+]1cc(P(=S)(c2ccccc2)c2ccccc2)n2ccccc21 | -0.874%
C=C1[C@@H](C)C2[C@H](Cc3ccccc3)NC(=O)[C@@]23C(/C=C/C[C@H](C)C[C@@](C)(O)/C=C/[C@@H]3OC(C)=O)[C@@H]1O (some centres not stated) | 4.59%

The compounds below were run against Retinaldehyde dehydrogenase 3 (Homo sapiens) (UniProt P47895) (assay: qHTS for Inhibitors of the Aldehyde Dehydrogenase Family (ALDH1A3) Primary screen (AID 2061315;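 note: plate controls were DMSO vehicle for no effect and reference inhibitor for full effect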)). Details: ALDH inhibition qHTS; series mostly up to 56 µM; activity change, negative = inhibition: at the top concentration.

Compound | activity change, negative = inhibition
O=C(Nc1ncc(Cc2ccc(C(F)(F)F)cc2)s1)c1cnc(-c2ccccc2)o1 | 16.7%
C=C(CO)C(=O)O[C@H]1CC(=C)[C@@H]2C[C@H](O)C(=C)[C@@H]2[C@H]2OC(=O)C(=C)[C@@H]21 | -6.47%
C[C@H]1C/C=C/[C@H]2[C@@H]3O[C@]3(C)[C@@H](C)[C@H]3[C@H](Cc4ccccc4)NC(=O)[C@]32OC(=O)O/C=C/[C@@](C)(O)C1=O | -8.42% [at 28 µM]
CC(CCc1ccc(O)cc1)O[C@@H]1O[C@H](CO[C@H]2OC[C@](O)(CO)[C@H]2O)[C@@H](O)[C@H](O)[C@H]1O (some centres not stated) | -26.6% [at 28 µM]
C[C@]12CC[C@H](O)C[C@H]1CC[C@@H]1[C@@H]2[C@H](O)C(=O)[C@]2(C)[C@@H](c3ccc(=O)oc3)CC[C@]12O | 4.99%
N#Cc1ccc(NC(=O)Nc2nnc(-c3ccncc3)s2)cc1Br | -5.54%
S=P(c1ccccc1)(c1ccccc1)c1cnc2ccccn12 | 4.9%
C[C@@H]1CCC/C=C/[C@H]2C[C@@H](O)C[C@@H]2[C@@H](O)/C=C/C(=O)O1 | 2.36%
C/C=C(\C)C(=O)O[C@H]1CC2C(=C1C)[C@H]1OC(=O)[C@](C)(O)[C@]1(O)[C@H](OC(=O)CCC)C[C@@]2(C)OC(C)=O (some centres not stated) | 3.13% [at 28 µM]
CCOc1ccc(CCNC(=O)c2cc3ccccc3n2Cc2cccc(C)n2)cc1OCC | -6.18%
CC(C)C(=O)O[C@H]1[C@@H]2[C@H](C)C(=O)O[C@@H]2C[C@@H](C)[C@@H]2C=CC(=O)[C@]21C | -0.893%
CCOc1ccc(CCNC(=O)c2ccc(Oc3ccccc3)cc2)cc1OCC | -9.62%
O=S(=O)(Nc1ccccc1)c1ccc(NCc2ccc(Br)cc2O)cc1 | -5.54%
Cc1cccc2nc(NC3=NC(c4[nH]ncc4Cl)C4=C(CCCC4=O)N3)oc12 (configuration not stated) | 0.578%
O=C(N[C@@H]1N=C(c2ccccc2F)c2cccc3c2N(CC3)C1=O)c1cc2ccccc2[nH]1 | 3.63% [at 16.9 µM]
C[C@]12CC[C@H](O[C@@H]3O[C@H](CO)[C@@H](O)[C@H](O)[C@H]3O)CC1=CC[C@@H]1C2CC[C@]2(C)[C@@H](C3=CC(=O)OC3)CC[C@]12O (some centres not stated) | -4.2% [at 16.9 µM]
CO[C@@H]1[C@H](O)[C@@H](O[C@@H]2C[C@H]3CC[C@@H]4C(CC[C@]5(C)[C@@H](C6=CC(=O)OC6)CC[C@]45O)[C@@]3(C)[C@H](O)C2)O[C@H](C)[C@@H]1O[C@@H]1O[C@H](CO)[C@@H](O)[C@H](O)[C@H]1O (some centres not stated) | -17.6% [at 16.9 µM]
C=C(CO)C(=O)O[C@H]1C/C(C)=C/CC/C(CO)=C/[C@H]2OC(=O)C(=C)[C@H]12 | 8.04%
CCc1nn2c(=O)cc(N3CCN(C)CC3)nc2s1 | -4.49%
CO[C@H]1[C@H](O)[C@H](O[C@H]2CC[C@]3(C=O)C4CC[C@]5(C)[C@H](C6=CC(=O)OC6)CC[C@]5(O)C4CC[C@@H]3C2)O[C@@H](C)[C@@H]1O (some centres not stated) | 8.95% [at 28 µM]
CC(C)=CCC[C@]1(C)C=Cc2c(O)c3c(c(CC=C(C)C)c2O1)O[C@]12C(=C[C@@H]4CC1C(C)(C)O[C@@]2(C/C=C(/C)C(=O)O)C4=O)C3=O | -0.89%
COc1ccc(CCNCc2ccc(OC)c3ccccc23)cc1 | -6.07%
CCc1nn2c(=O)c(C)c(N3CCNCC3)nc2s1 | 21.2%
C/C=C(/C)C(=O)O[C@H]1[C@@H]2[C@H](C)C(=O)O[C@@H]2C[C@@H](C)[C@@H]2C=CC(=O)[C@]21C | -7.72%
CC[C@H]1C2CC3[C@@H]4N(C)c5ccccc5[C@]45C[C@@H]([C@H]2[C@H]5O)N3[C@@H]1O | -2.25%
C#C[C@]1(O)CC[C@H]2[C@@H]3CC[C@H]4Cc5nc6nc7ccccc7n6cc5C[C@]4(C)[C@H]3CC[C@@]21C | 3.85%
CCOc1ccc(CCNC(=O)c2cc3sccc3n2CCN(C)C)cc1OCC | -1.86%
